Compounds without any hit were thinned out: in the full panel of roughly 83,000, 20% have a hit.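 In brief: 96-well plates, 48 h treatment, single concentration, percent growth endpoint.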 Unmarked numbers belong to inactive results. Active and inactive are the calls of the source. How the source made its calls: active means growth percent below 10; inactive means the rest.
Columns and labels:
Experiment in all cases: NCI-60 one-dose screen, 48 h (100 = growth as untreated, 0 = no growth, -100 = all killed)
Details in all cases: 10 µM unless noted
NCI-H23 lung = tested on: NCI-H23 lung
NCI-H226 lung = tested on: NCI-H226 lung
NCI-H322M lung = tested on: NCI-H322M lung
HOP-62 NSCLC = tested on: HOP-62 NSCLC
NCI-H460 lung = tested on: NCI-H460 lung
HOP-92 NSCLC = tested on: HOP-92 NSCLC
NCI-H522 lung = tested on: NCI-H522 lung
A549/ATCC NSCLC = tested on: A549/ATCC NSCLC
786-0 renal = tested on: 786-0 renal
COLO 205 colon = tested on: COLO 205 colon

Structure (SMILES) | growth (NCI-H23 lung) | growth (NCI-H226 lung) | growth (NCI-H322M lung) | growth (HOP-62 NSCLC) | growth (NCI-H460 lung) | growth (HOP-92 NSCLC) | growth (NCI-H522 lung) | growth (A549/ATCC NSCLC) | growth (786-0 renal) | growth (COLO 205 colon)
O=C(Nc1ccc(F)cc1)c1ccccc1 | 108% | 104% | 103% | 109% | 105% | 119% | 101% | 99.6% | 100% | 113%
COc1ccc2nc3ccccc3c(NCCNCCO)c2c1 | -40.3% (active) | -10.8% (active) | -25% (active) | -6.96% (active) | -41.3% (active) | -10.7% (active) | -48.7% (active) | -27% (active) | 3.89% (active) | -75.3% (active)
CCc1ccc(C2=C/C(=C/c3ccccc3)C(=O)N2CCc2ccc(S(N)(=O)=O)cc2)cc1 | 101% | 99.2% | 94.5% | 96.9% | 100% | 99.2% | 100% | 108% | 98.6% | 120%
COCCCNc1nc(NC(=O)c2cc(Br)cc(C(F)(F)F)c2)cc(-c2cccnc2)n1 | 103% | 91.8% | 99.9% | 91.8% | 85.7% | 57.9% | 83.6% | 82% | 85.8% | 96.4%
COc1cc(-c2cc(-c3ccc(Nc4ncnc5cc(Cl)ccc45)cc3)nc(N3CCCCC3)n2)cc(OC)c1OC | 102% | 99.3% | 95.5% | 84.7% | 94.7% | 92% | 75.3% | 84.7% | 98.9% | 110%
O=C1Cc2c(sc3c(F)cccc23)C(c2ccccc2[N+](=O)[O-])N1 (stereo not given) | 98.6% | 79.3% | 99% | 91.5% | 76.9% | 92.2% | 102% | 106% | 110% | 113%
COc1ccc(/C=C/C=C\C(=O)c2ccc(-n3ccnc3)cc2)cc1 | 94.1% | 84.3% | 101% | 101% | 92.7% | 96.5% | 85.3% | 81.9% | -0.616% (active) | 101%
CSc1nc2sc3cc(Cl)c(Cl)cc3n2c(=N)c1C#N | 84.8% | 95% | 104% | 94.7% | 98.7% | 98.9% | 89.4% | 106% | 102% | 122%
Nc1cc(NN=C(c2ccc(O)cc2)c2ccc(O)cc2)c([N+](=O)[O-])cc1[N+](=O)[O-] | -58.3% (active) | 61.8% | 110% | -10.2% (active) | -60.1% (active) | 60.5% | -82% (active) | -49.6% (active) | -93.9% (active) | -52.8% (active)
CCOC(=O)C1=C(C(=O)c2ccc(Br)cc2)C(c2ccc(Br)cc2)NC(=S)N1 (stereo not given) | 98% | 94.9% | 97.3% | 88.4% | 101% | 96.3% | 95.9% | 100% | 106% | 118%
COc1ccc(C(=O)/C=C/c2ccccn2)c(O)c1 | 85.4% | 98% | 95.3% | 87.5% | 89.7% | 78.6% | 69.4% | 94% | 79.6% | 103%
C[N+](C)(C)c1ncnc2[n-]cnc12 | 57.8% | 90.4% | 105% | 105% | 100% | 83.2% | 68.9% | 100% | 72.7% | 103%
C=C(C)[C@@H]1CC[C@]2(C(N)=O)CC[C@]3(C)[C@H](CC[C@@H]4[C@@]5(C)C/C(=C/c6cccnc6)[C@H](O)C(C)(C)[C@@H]5CC[C@]43C)[C@@H]12 | 28.1% [100 µM] | 22.8% [100 µM] | 35.6% [100 µM] | 27.5% [100 µM] | 5.04% [100 µM] (active) | 23.4% [100 µM] | 8.63% [100 µM] (active) | 23.1% [100 µM] | 22.7% [100 µM] | -36.6% [100 µM] (active)
CCOc1ccc2sc(NS(=O)(=O)c3ccc(N)cc3)nc2c1 | 104% | 94.7% | 109% | 100% | 104% | 94% | 115% | 112% | 115% | 103%
C/C=C/C1OC23CCCCC2C(C#N)(C(=N)O3)C1(C#N)C#N (stereo not given) | 101% | 103% | 102% | 103% | 101% | 117% | 74.1% | 104% | 105% | 91.6%
FC(F)(F)c1ccc2c(c1)Sc1ccccc1N2 | 96.4% | 94% | 103% | 97% | 104% | 79.9% | 84.9% | 95.4% | 89.6% | 110%
CCCSc1nc(N)nc2nc[nH]c12 | 97.5% | 103% | 161% | 95.7% | 106% | 91.9% | 88.4% | 105% | 97.5% | 113%
CCOC(=O)c1nn(C2CCCCO2)c2ccc(NC(=O)CN3CCOCC3)cc12 (stereo not given) | 99.7% | 106% | 95.7% | 100% | 101% | 108% | 106% | 106% | 98.3% | 118%
Cc1ccc(S(=O)(=O)NCCCNc2nccc(-c3c(-c4cccc(F)c4)nc4occn34)n2)cc1 | 102% | 67.6% | 77.9% | 88.5% | 75.7% | 82.5% | 71.6% | 53.2% | 73.3% | 66%
COc1ccc2c(c1)c(-c1noc(C(=O)c3cn(C)c4ncc(Br)cc34)n1)cn2C | 30.1% | 26.6% | 92.9% | 53.1% | 76.7% | 7.92% (active) | 67.9% | 28.1% | 59% | 68.4%
Cn1cc(-c2nnc(-c3cn(C)c4ncc(Br)cc34)s2)c2cc(Br)ccc21 | 99.5% | 91.8% | 89.8% | 93.1% | 99.4% | 57.2% | 94.2% | 94.4% | 93.5% | 105%
O=C(O)c1cn(C2CC2)c2cc(N3CCN(Cc4cc(Cl)ccc4O)CC3)c(F)cc2c1=O | 78.8% | 82.8% | 77.9% | 64.1% | 52% | 59.9% | 67.5% | 30.4% | 85.1% | 75.7%
CSc1cccc([N+](=O)[O-])c1 | 109% | 104% | 102% | 105% | 114% | 106% | 84% | 101% | 101% | 107%
CC(C)=CCC[C@](C)(O)[C@H]1CC[C@]2(C)[C@@H]1CC[C@@H]1[C@@]3(C)CC[C@H](OC(=O)CCC(=O)O)C(C)(C)[C@@H]3CC[C@]12C | 16.9% [100 µM] | 27.4% [100 µM] | 27.4% [100 µM] | -5.43% [100 µM] (active) | 4.47% [100 µM] (active) | 13.3% [100 µM] | 9.19% [100 µM] (active) | 19.5% [100 µM] | 23% [100 µM] | 12.9% [100 µM]
COc1cc2c(c(OC)c1)C1c3cc(OC)ccc3NC(=O)N1CC2 (stereo not given) | 92.9% | 99.3% | 102% | 67.6% | 79.2% | 80.6% | 38.3% | 67.2% | 95.6% | 80.5%
Cc1ccc(NC(=O)N[C@@H](Cc2cc(F)cc(F)c2)C(=O)N[C@@H]2C(=O)N3CCC[C@H]3C(=O)N3CCCC[C@H]3C(=O)N[C@@H](C)C(=O)N3C[C@H](C)C[C@H]3C(=O)O[C@H]2C)cc1 | 33.5% | 28.5% | 62.8% | 30.1% | 25.6% | 29.8% | 31.8% | 23.1% | 28.2% | 7.51% (active)

Source: PubChem BioAssay (NCI)
